Hit rate of the full screen: of about 310,000 compounds, about 14,000 (4.5%) showed an effect of 50% or more. The effect is printed as a negative number. The sample holds strong results, similar compounds and a random draw of the others, so the mix is not that of the screen.
The compounds below were run against human ether-à-go-go-related gene (hERG) potassium channel (human, UniProt Q12809) (assay: primary screen, population patch clamp on CHO cells stably expressing hERG; higher = less effect of the substance).
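Further: peak tail current of the secondary pulse compared with the same well before compound.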

Chain of human ether-à-go-go-related gene (hERG) potassium channel (Q12809 whole entry, looked up): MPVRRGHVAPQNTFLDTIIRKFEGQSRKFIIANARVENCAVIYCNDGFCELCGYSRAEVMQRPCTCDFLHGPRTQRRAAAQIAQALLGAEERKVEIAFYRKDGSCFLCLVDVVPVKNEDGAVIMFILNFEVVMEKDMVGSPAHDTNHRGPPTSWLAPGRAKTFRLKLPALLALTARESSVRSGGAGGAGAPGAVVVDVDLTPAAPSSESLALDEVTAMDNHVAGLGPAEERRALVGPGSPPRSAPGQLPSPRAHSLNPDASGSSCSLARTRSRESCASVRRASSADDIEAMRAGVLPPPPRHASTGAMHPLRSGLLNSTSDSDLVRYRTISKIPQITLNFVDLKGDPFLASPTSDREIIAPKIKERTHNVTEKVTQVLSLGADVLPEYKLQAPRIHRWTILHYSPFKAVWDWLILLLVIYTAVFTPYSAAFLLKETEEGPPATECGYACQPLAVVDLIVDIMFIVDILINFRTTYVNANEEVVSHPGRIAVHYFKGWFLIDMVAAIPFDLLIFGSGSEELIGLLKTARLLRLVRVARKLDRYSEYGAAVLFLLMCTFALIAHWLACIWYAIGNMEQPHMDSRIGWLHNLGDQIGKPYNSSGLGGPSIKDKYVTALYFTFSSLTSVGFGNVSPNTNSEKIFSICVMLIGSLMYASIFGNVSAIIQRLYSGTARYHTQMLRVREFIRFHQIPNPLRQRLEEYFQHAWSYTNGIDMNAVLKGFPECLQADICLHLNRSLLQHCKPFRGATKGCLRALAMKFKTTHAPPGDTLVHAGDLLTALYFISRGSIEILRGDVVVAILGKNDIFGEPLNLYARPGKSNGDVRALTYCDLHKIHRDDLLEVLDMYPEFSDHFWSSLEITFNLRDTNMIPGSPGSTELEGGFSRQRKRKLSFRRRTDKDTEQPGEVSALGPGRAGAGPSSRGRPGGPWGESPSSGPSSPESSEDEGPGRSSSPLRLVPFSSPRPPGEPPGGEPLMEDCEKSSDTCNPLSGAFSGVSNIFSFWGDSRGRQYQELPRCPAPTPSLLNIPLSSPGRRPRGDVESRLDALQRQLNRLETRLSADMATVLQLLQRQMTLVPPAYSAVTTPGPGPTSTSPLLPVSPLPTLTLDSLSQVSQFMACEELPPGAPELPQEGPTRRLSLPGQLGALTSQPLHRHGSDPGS

Row | SMILES | hERG current change (%, negative = inhibition) at 10uM
1 | C#CCOCCOCCOCCNc1nc(N2CCN(C(=O)Cn3cc(CCO)nn3)CC2)nc(N2CCN(C(=O)[C@H]([C@@H](C)O)n3cc(CCCC[NH3+])nn3)CC2)n1.[Cl-] | 12.3%
2 | CCc1ccc2[nH]c(=O)c(CN(CCN3CCCC3)C(=O)NC3CCCCC3)cc2c1 | -40.9%
3 | COc1ccc(S(=O)(=O)N2CCCOC2CNC(=O)C(=O)NCc2ccco2)cc1 (centres unmarked) | -22%
4 | N#Cc1cc2c(N)c(C(=O)Nc3ccccc3)sc2nc1N | 8.83%
5 | CN1[C@@H]2CC[C@H]1CC(OC1c3ccccc3CCc3ccccc31)C2.O=C(O)CC(O)(CC(=O)O)C(=O)O (some centres unmarked) | -42.6%
6 | CN1CCN(c2ccc([N+](=O)[O-])cc2C(=O)Nc2ccccc2)CC1 | -71.1%
7 | COc1ccc(S(=O)(=O)N2CCCC(N(C)CCc3ccccc3)C2)cc1OC (centres unmarked) | -66.5%
8 | N#Cc1c(-c2ccco2)cc(C2CC2)nc1SCC(=O)c1ccccc1 | 17.4%
9 | O=C(c1ccc2c(c1)OCO2)C1CCCN(Cc2ccc(F)c(F)c2)C1 (centres unmarked) | -65.4%
10 | N#Cc1cccc(NC(=O)Cc2ccccc2)c1 | 13.6%
11 | COCC(C)OC(=O)c1c(N)n(CCCN2CCOCC2)c2nc3ccccc3nc12 (centres unmarked) | -9.69%
12 | Cc1csc(N2CCCC2c2nc3cc(C(F)(F)F)ccc3n2CCOCCO)n1 (centres unmarked) | -69.1%
13 | Cc1cc2c(cc1C)N(Cc1ccc(Cl)cc1)C1=NCCCN12 | -69.8%
14 | CCN(CC)C(=O)C1CCCN(Cc2cccc(F)c2)C1 (centres unmarked) | 7.43%
15 | COc1ccccc1C(=O)Nc1ccnn1C1CCN(C/C=C/c2ccccc2)CC1 | -78.9%
16 | O=C(OCCOc1ccccc1Cl)c1ccc(-n2cnnn2)cc1 | -19.2%
17 | O=C(COC(=O)CC1CCCC1)Nc1cccc(F)c1 | -1.79%
18 | Oc1ccc(Nc2nc(-c3ccc(O)cc3)cs2)cc1 | 18.9%
19 | Cn1c(=O)c2c(nc3n2CCCN3CCc2ccccc2)n(C)c1=O | -1.45%
20 | O=C(CCS(=O)(=O)Cc1ccccc1F)NCCCN1CCCCC1 | 8.31%
21 | CCCCCn1c(=NC(C)=O)c(C#N)cc2c(=O)n3ccccc3nc21 | -43%
22 | COc1nnc(-c2ccc(N3CCOCC3)c(NC(=O)c3ccc(C)cc3)c2)c2ccccc12 | -68.9%
23 | COc1cc(N2Cc3ccccc3C2)ccc1C=O | -3.61%
24 | Cc1ccc(-n2cc(CN(C)Cc3ncc[nH]3)c(-c3cccc(C)c3)n2)cc1 | -34.8%

Row | SMILES | hERG current change (%, negative = inhibition) at 10uM
25 | Cc1ccc2c(=O)cc(C(=O)NCCc3ccc(S(N)(=O)=O)cc3)oc2c1 | 9.13%
26 | Cn1c(C(=O)NCc2cccnc2)cc2sccc21 | -10.2%
27 | Cc1cn(C(=O)c2cccc(Br)c2)c(C)n1 | 15%
28 | COc1cc(CNCCSc2nnnn2C)cc(Br)c1OCc1ccccc1.Cl | -56.3%
29 | COc1ccc(C(=O)N[C@H]2CCCCNC2=O)cc1OC1CCN(C(C)C)CC1 | 15.3%
30 | Fc1ccccc1N1CCN(Cc2c(F)cccc2F)CC1 | 7.89%
31 | Cc1oc(-c2ccccc2Cl)nc1CS(=O)CC(=O)NC1CC1 (centres unmarked) | 7.58%
32 | COc1ccc(-n2nnnc2SCC(=O)N2CCCc3ccccc32)cc1OC | -13.4%
33 | CN(C)Cc1ccccc1Sc1ccc(Br)cc1 | -15.6%
34 | CC(C)(C)n1nnnc1C(c1ccc2ncccc2c1)N1CCC(O)CC1 (centres unmarked) | 12.4%
35 | Cn1c(=O)c2c([nH]c(=S)n2CCCc2ccccc2)n(C)c1=O | 15.5%
36 | CN(CC(=O)NCCCN1CCOCC1)S(=O)(=O)c1ccc(F)cc1 | 15.4%
37 | O=C(NCC1CC1)c1cc(-c2ccccc2)nn1CC1CC(c2cccnc2)=NO1 (centres unmarked) | -25%
38 | CCC(CC)NC(=O)C1CCN(S(=O)(=O)c2cccs2)CC1 | 1.92%
39 | CC(=O)c1c(C)n(CCCOC(C)C)c2ccc(O)cc12 | -30.4%
40 | O=C(Cn1cnc2ccccc2c1=O)NCCC(=O)N1CCN(c2ccccc2)CC1 | -7.6%
41 | COc1ccc(CNC(=O)c2ccc(N3CCC4(CC3)CC(c3ccc(Cl)cc3)=NO4)c([N+](=O)[O-])c2)cc1 | 9.12%
42 | CC(C)CCNC(=O)CCCc1ccccc1 | 14.5%
43 | CN(C)c1nc(OCC(=O)NC(C)(C)C)nc(N(C)C)n1 | 8.21%
44 | O=S(=O)(c1ccc2c(c1)OCCO2)N1CCC(n2nnc3cc(F)ccc32)CC1 | -38.7%
45 | COCCCNCC1C(Oc2ccc(Cl)cc2)C(=O)N1c1ccccc1C (centres unmarked) | -8.54%
46 | CCc1nnc(NC(=O)CCN2C(=O)c3ccccc3S2(=O)=O)s1 | 17.3%
47 | COc1ccc(NC(=O)NCCCCc2ccccc2)cc1 | 1.06%
48 | CCc1cc2c(N3CCN(C(=O)c4ccco4)CC3)ncnc2s1 | -77.7%

Row | SMILES | hERG current change (%, negative = inhibition) at 10uM
49 | O=C1N(c2ccc(Cl)c(Cl)c2)CN(Cc2ccccc2)CN1n1cnnc1 | -25.9%
50 | CCNc1nc2nc3ccc(C)cn3c(=O)c2cc1C(=O)NCC1CCCO1 (centres unmarked) | -70.6%
51 | CC(Oc1cccc(Cl)c1)C(=O)Nc1cc(S(=O)(=O)N2CCCCC2)ccc1N1CCOCC1 (centres unmarked) | -8.24%
52 | COc1ccc(CNCCc2cccc(F)c2)c2ccccc12.O=C(O)C(=O)O | -74%
53 | Cc1occc1C(=O)/C(C#N)=C/c1ccc(O)c(Br)c1 | 6.16%
54 | Cc1cccc(S(=O)(=O)Nc2ccc(-n3c(C)nc4ccccc4c3=O)cc2)c1 | -55.9%
55 | Cl.c1ccc(CNc2nc3ccccc3n2CCN2CCOCC2)nc1 | -15.5%
56 | COc1ccc(NC(=O)CSc2nc(SC)ns2)c(OC)c1 | 2.53%
57 | CCOc1ccc(C2NCCc3cc(OC)c(OC)cc32)cc1OC (centres unmarked) | 12.3%
58 | CCc1ccc(S(=O)(=O)Nc2cccc(-c3ccc4nnc(C)n4n3)c2)s1 | -11.6%
59 | Cc1cccc(-n2c(C)cc(C(=S)N3CCOCC3)c2C)c1C | -7.9%
60 | CCCSc1nc2sc3c(c2c(=O)n1CC)CC(C)(C)OC3 | 3.41%
61 | COc1ccc(C(=O)COC(=O)Cn2cnc3c2c(=O)n(C)c(=O)n3C)c(OC)c1 | 3.76%
62 | Cc1ccc(S(=O)(=O)N(C)C)cc1NC(=O)CSc1nnnn1-c1ccc(O)cc1 | -20.9%
63 | CCOC(=O)C1(Cc2cccc(OC)c2)CCN(CC(O)CO)CC1 (centres unmarked) | -4.39%
64 | COc1ccc(CN2CCN(Cc3ccccc3OC)CC2)cc1.O=C(O)C(=O)O | 2.68%
65 | Cc1ccc(C(C)C)c(OCCOCCN2CCNCC2)c1.O=C(O)C(=O)O | -3.95%
66 | CCn1cc(S(=O)(=O)Nc2nc3ccc(OC)cc3s2)cn1 | 19.7%
67 | CC(C)(C)CC(=O)Nc1nn[nH]n1 | 24.3%
68 | O=C(Nc1ccc(F)c(Cl)c1)c1ccc2c(=O)n3c(nc2c1)CCCCC3 | -36.6%
69 | Cc1ccc(SCCSc2ncccn2)cc1 | -2.38%
70 | Cc1ccc(NC(=O)COc2coc(CN3CCN(c4ccccc4)CC3)cc2=O)cc1 | 1.7%
71 | COc1ccc(CNC(=O)CN(Cc2ccccc2)S(=O)(=O)c2ccc(Cl)cc2)cc1 | -61.7%
72 | CC1CN(C(=O)N2CCCCC2)CCN1C(=O)N1CCCCC1 (centres unmarked) | 16.9%

Row | SMILES | hERG current change (%, negative = inhibition) at 10uM
73 | CC(Sc1nncn1C)C(=O)Nc1ccc(S(N)(=O)=O)cc1 (centres unmarked) | 15.7%
74 | CN(Cc1nccs1)C(=O)c1ccc(OC2CCN(CCc3ccccc3)CC2)cc1 | -58.9%
75 | N=c1occ(C(=O)c2cc(F)ccc2O)cc1C(=O)NC1CCCCC1 | 0.995%
76 | O=C(NCC1CCCO1)c1ccccc1NS(=O)(=O)c1cccs1 (centres unmarked) | -5.56%
77 | Cc1cccc(C)c1NC(=O)NCCCN1CCN(c2ccccc2)CC1 | -41.1%
78 | O=C(Nc1ccccc1)/C(=C\c1ccco1)NC(=O)c1ccco1 | -6.57%
79 | CCOC(=O)C1(Cc2cccc(OC)c2)CCN(Cc2ccccc2)CC1 | -40.3%
80 | Cc1cccc(CC2SC(N3CCN(c4ccccc4)CC3)=NC2=O)c1 (centres unmarked) | -53.5%
81 | COc1cccc2c1Oc1ncccc1N(C(=O)CCC(=O)NCc1ccc(C)cc1)C2 | -34.4%
82 | O=C1CCN(Cc2ccc(Br)cc2)CCN1CCO | -1.08%
83 | CCN(C(=O)COc1ncnc2sccc12)c1ccccc1 | 63.8%
84 | CCn1c(=O)cc(SCC(=O)NCCN2CCN(Cc3ccccc3)CC2)c2ccccc21 | -49.4%
85 | O=C(CNS(=O)(=O)c1ccc(Br)s1)N1CCCC1 | 22%
86 | O=C(CSc1ccc(-c2ccco2)nn1)Nc1ccc(F)cc1F | -65.8%
87 | O=C(CN1CCN(S(=O)(=O)c2ccc(F)cc2)CC1)NCC1(N2CCOCC2)CCCCC1 | -18.6%
88 | CCOC(=O)c1cnc(SCC(=O)N2CCN(C(=O)c3ccco3)CC2)nc1N | -29.3%
89 | COC(=O)[C@H](Cc1ccccc1)NC(=O)N1CCCCC1 | 9.93%
90 | COc1ccc2cc(-c3[nH]ncc3CNCCn3nc(C)cc3C)ccc2c1 | -63.2%
91 | Cn1c(=O)[nH]c(=O)c2c1nc(N1CCCCCC1)n2CCCSc1nc2ccccc2o1 | -38.3%
92 | CC(=O)Nc1cccc(-c2nc3ccccc3[nH]2)c1 | 1.87%
93 | CCc1c(C)nc2ncnn2c1Nc1ccc(C)cc1 | -5.65%
94 | O=C(CC1NC(=O)NC1=O)Nc1ccccc1 (centres unmarked) | -0.537%
95 | NS(=O)(=O)c1cc2c(cc1Cl)NC(C(Cl)Cl)NS2(=O)=O (centres unmarked) | 20.2%

Source: paper PMC4336329 (PLoS ONE, 2015)
